G9a block: inhibitors of human histone lysine methyltransferase G9a; Q96KQ7; G9a H3K9 monomethylation, AlphaScreen, 2 h; Potency, µM (highest dose often 102 µM), for inactives: at the top dose activity, negative = inhibition, most hits filed as inhibitors; 8.8% of 350,000 active; AID 504332; also: potency is read from the fitted curve at half-maximal effect; % is scaled to controls: 0 for no effect and ±100 for the full control effect; nearly all actives have a fitted effect of over 75% in size
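Step 1: enzyme (final 20 nM) with compound, 15 min RT. Step 2: substrate peptide 500 nM and SAM 20 uM, 2 h RT. Step 3: anti-H3K9me1 antibody and AlphaScreen beads, 10 min, then plate read.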
BAZ2B block: BAZ2B (human) inhibition. AlphaScreen BAZ2B-H3K14Ac peptide displacement. 4.4% of 360,000 active. AID 504333. Potency, µM (series often up to 114 µM), without a hit: at the highest dose activity change, negative = inhibition, hits mostly inhibitors; also: potency is read from the fitted curve at half-maximal effect; % is scaled to controls: 0 for no effect and ±100 for the full control effect; nearly all actives have a fitted effect of over 60% in size
Target sequence (Q9UIF8 whole entry, looked up): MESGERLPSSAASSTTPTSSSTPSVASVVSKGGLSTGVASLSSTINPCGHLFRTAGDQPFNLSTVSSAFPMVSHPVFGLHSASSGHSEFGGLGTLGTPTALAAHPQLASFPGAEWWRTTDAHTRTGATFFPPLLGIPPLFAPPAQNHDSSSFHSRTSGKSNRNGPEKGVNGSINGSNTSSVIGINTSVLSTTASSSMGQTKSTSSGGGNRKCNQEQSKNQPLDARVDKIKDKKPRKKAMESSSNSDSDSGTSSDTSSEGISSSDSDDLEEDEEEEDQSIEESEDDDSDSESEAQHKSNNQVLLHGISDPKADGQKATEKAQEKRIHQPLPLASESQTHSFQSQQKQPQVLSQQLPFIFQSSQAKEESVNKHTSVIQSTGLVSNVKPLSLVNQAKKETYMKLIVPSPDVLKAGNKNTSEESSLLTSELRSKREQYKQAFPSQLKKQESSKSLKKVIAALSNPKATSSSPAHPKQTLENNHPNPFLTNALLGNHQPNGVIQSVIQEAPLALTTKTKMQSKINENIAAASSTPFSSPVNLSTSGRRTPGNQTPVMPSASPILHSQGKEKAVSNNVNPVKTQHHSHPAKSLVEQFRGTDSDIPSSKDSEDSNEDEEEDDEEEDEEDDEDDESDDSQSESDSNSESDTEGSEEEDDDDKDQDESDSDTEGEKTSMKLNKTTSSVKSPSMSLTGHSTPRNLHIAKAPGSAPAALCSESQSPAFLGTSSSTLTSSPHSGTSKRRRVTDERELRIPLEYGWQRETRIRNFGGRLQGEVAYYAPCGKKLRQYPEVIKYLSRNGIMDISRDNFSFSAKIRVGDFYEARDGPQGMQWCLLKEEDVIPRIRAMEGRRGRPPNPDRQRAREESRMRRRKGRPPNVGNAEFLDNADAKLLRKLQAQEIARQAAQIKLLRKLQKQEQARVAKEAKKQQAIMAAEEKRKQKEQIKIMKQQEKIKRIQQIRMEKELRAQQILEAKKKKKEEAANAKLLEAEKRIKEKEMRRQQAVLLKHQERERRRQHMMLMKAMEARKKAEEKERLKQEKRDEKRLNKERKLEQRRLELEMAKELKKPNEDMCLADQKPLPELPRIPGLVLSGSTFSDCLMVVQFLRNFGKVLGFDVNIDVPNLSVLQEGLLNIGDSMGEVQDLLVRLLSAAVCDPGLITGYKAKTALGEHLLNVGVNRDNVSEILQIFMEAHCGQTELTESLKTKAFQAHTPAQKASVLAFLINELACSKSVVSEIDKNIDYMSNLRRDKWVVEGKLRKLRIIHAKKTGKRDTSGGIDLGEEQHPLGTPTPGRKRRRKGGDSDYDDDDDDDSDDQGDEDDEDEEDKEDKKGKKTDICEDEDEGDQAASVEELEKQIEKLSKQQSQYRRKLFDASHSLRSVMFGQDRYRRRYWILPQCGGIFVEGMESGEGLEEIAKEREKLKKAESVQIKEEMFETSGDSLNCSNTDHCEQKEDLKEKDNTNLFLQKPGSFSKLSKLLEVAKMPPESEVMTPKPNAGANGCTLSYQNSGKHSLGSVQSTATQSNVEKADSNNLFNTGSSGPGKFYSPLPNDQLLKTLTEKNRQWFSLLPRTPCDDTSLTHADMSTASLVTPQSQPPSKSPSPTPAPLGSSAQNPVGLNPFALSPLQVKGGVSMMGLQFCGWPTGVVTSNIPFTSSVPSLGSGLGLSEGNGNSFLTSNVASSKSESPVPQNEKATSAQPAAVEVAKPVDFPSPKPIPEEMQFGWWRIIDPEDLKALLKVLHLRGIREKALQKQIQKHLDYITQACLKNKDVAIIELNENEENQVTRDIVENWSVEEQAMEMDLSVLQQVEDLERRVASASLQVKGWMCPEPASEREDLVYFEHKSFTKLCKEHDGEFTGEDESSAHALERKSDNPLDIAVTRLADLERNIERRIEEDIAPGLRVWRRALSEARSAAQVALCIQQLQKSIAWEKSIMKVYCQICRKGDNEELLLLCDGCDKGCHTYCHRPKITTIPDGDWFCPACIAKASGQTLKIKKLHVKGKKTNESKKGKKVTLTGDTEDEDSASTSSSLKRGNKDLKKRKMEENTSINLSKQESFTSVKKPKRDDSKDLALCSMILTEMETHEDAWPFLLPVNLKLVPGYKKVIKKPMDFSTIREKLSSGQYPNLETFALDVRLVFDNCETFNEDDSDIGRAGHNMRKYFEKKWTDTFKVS
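Protein-peptide AlphaScreen: BAZ2B 50 nM, b-H3K14Ac 50 nM, 1x PBS pH 7.4 + 0.01% Tween-20. Preincubation 30 min RT; cpd 30 min RT (top 110 uM); beads 20 min RT, light-protected.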
JMJD2A Tudor: blocks the human JMJD2A Tudor domain; Potency, µM (doses to about 114 µM), for the others: at the highest dose activity change, negative = inhibition, usual class: inhibitors; 4.4% of 390,000 active; AlphaScreen JMJD2A-Tudor / H3K4me3 peptide binding; AID 504339; O75164; also: potency is read from the fitted curve at half-maximal effect; % is scaled to controls: 0 for no effect and ±100 for the full control effect; nearly all actives have a fitted effect of over 50% in size
HP1b binding inh: HP1-beta chromodomain-methylated histone interaction inhibition; P83916; AlphaScreen HP1-beta / biotin-H3K9me3 peptide binding; Potency, µM (titrated, usually from 114 µM), for the others: at the highest dose activity change, negative = inhibition, actives largely listed as inhibitors; 0.56% of 390,000 active; also: potency is read from the fitted curve at half-maximal effect; nearly all actives have a fitted effect of over 70% in size
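Compound inhibition of the preformed complex between 50 nM HP1-beta and 50 nM biotinylated H3K9me3 peptide was read by AlphaScreen. Buffer was PBS pH 7.4 with 0.01% Tween-20. Incubations ran 30 min at room temperature, with 10 ug/mL donor/acceptor beads.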
CtBP-E1A inh: inhibitors of CtBP/E1A interaction. AID 651724. activity change, % (no concentration beside the values). 0.49% of 340,000 active. AlphaScreen GST-E1A/His-CtBP binding, 1536-well; hits give low values; in the data active = activity change below about -65%; inconclusive = mostly about -30% to -63%; also: % is scaled to controls: 0 for no effect and ±100 for the full control effect
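Homogeneous bead-based format: GST-tagged E1A captured on glutathione donor beads, His-tagged CtBP on nickel acceptor beads; compounds precede bead addition by 2 h at 37 °C.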
Six1-Eya2 blk: blocks human Six1 binding to Eya2; Q15475+O00167; AlphaScreen GST-Six1/His-Eya2 binding, biochemical; hits give low values; activity change, % (concentration not given with the values); 0.56% of 360,000 active; AID 651725; in the data active = activity change below about -65%; inconclusive = mostly about -30% to -63%; also: % is scaled to controls: 0 for no effect and ±100 for the full control effect
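AlphaScreen luminescence read after one hour at 37 °C in darkness. Pin-transferred compounds met GST-Six1 and His-Eya2 protein (5X stock 250 nM/500 nM) plus glutathione donor and Ni-chelate acceptor beads (5X, 50 ug/mL).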
Active calls of the source: *; ? = inconclusive; · = no result shown; ! = a repeat was not active; [ ] = dose if it differs, or a comment. Rows were chosen to be rich in hits. Some 10% of all compounds tested hit in one or more screens of this group. Unless noted, calls follow the shape of the dose curve; as a rule, active = well fitted inhibition curve with a large enough effect; inconclusive = small, poorly fitted or top-dose-only effect; inactive = no such curve, though single readings can be large or run the other way.

SMILES | G9a block | BAZ2B block | JMJD2A Tudor | HP1b binding inh | CtBP-E1A inh | Six1-Eya2 blk
CC(=O)Nc1cc2c(=O)n(Cc3ccccc3)c(C)nc2cc1N1CCOCC1 | 50µM* | ? | -17% | 20% | -7 | 6
CCn1c(SCC(=O)NCCc2ccccc2)nnc1-c1cccs1 | 3%[59 µM] | 8% | -1% | 22% | 5 | 0
COc1cc(S(=O)(=O)NCCc2c(C)[nH]c3ccc(C)cc23)ccc1Br | ? | ? | 50µM* | ? | · | ·
COc1ccc(-c2nnc3n2N=C(c2c(OC)cccc2OC)CS3)c(OC)c1 | · | · | -10% | · | · | ·
CC1=CC(C)(C)Nc2ccc(OC(=O)C(C)N3C(=O)c4ccccc4C3=O)cc21 (centres undefined) | 10µM* | 22µM* | ? | ? | ? | ?
CC(=O)N[C@@H]1C(O[C@H]2O[C@H](C(=O)O)C(O)[C@H](O)[C@H]2O)[C@H](O)[C@@H](CO)O[C@H]1O[C@@H]1C(C(=O)O)O[C@@H](O[C@H]2[C@H](O)[C@@H](CO)OC(O)[C@@H]2NC(C)=O)[C@H](O)[C@H]1O (some centres undefined) | -44%[12.7 µM] | · | · | · | · | ·
CCCOCc1cc(CN2CCN(c3cccc(Cl)c3)CC2)c(O)c2ncccc12 | -21%[59 µM] | 32µM* | 13µM* | 10% | · | ·
Cc1ccc(C)c(-n2sc3ccc(F)cc3c2=O)c1 | -1%[0.501 µM] | 18µM* | 14µM* | -25% | -16 | -8
COc1ccc(Cc2nnc(NCCO)[nH]c2=O)cc1 | -5%[59 µM] | 2% | 9% | 32% | 4 | 2
COc1ccc(C(=O)N(Cc2ccc(N(C)C)cc2)CC2CCCO2)cc1 (centres undefined) | 11µM* | ? | ? | 21% | · | ·
Cc1cnn(CCC(=O)NNC(=S)Nc2ccc(F)cc2)c1 | -1% | 3% | -9% | ? | 10 | 2
O=C(CSc1nnc(-c2ccc(S(=O)(=O)N3CCCC3)cc2)n1CC1CCCO1)NC1CC1 (centres undefined) | 50µM* | -7% | -3% | 15% | -1 | -8
Cc1ccc(C)c(-c2cc(C(=O)NC3CC3)c3ccccc3n2)c1 | 45µM* | -25% | -24% | 20% | -13 | 1
COc1ccc(Br)cc1-c1nc(C)c(C(C)=O)n1O | 10µM* | -30% | -18% | 18% | -9 | 10
OC(COc1ccc(Cl)cc1Cl)Cn1ccnc1 (centres undefined) | -2% | -20% | -9% | 16% | 6 | 1
Cn1c(NCc2cc(Br)ccc2O)nc2ccccc21 | 17% | 31% | -9% | 30% | -27 | ?
O=C1CCC(/C=C/c2ccccc2)=NN1Cc1ccc(F)cc1 | 90% | 20% | 9% | 72% | 11 | 11
O=[N+]([O-])c1ccc(NNC(=S)Nc2ccc(F)cc2)cc1 | ? | 45µM* | 50µM* | ? | 16 | -17
COc1ccc(N2Cc3cccc(C(=O)Nc4ccc(C(C)C)cc4)c3C2=O)cc1 | 2%[59 µM] | · | ? | 5% | · | ·
COc1nc(-c2ccccc2)ccc1-c1noc(-c2ccco2)n1 | ? | 6% | 50µM* | ? | 2 | 6
COc1ccc(/C=C/C(=O)c2ccccc2O)cc1CN1CCOCC1 | ? | ? | ? | -29% | -13 | -18
N#Cc1nc(Nc2cc(F)cc(F)c2)nc(NC2CCCC2)n1 | · | · | -12% | · | · | ·
CCNC(=O)C1CCN(Cc2cc3ccccc3n2Cc2ccc(C)cc2)CC1 | -5%[59 µM] | -13% | -32% | 26% | · | ·
COc1ccc(C2Nc3ccccc3C(=O)N2Cc2ccccn2)cc1COc1ccc(NC(C)=O)cc1 (centres undefined) | · | · | 56µM* | · | · | ·
C/C(=N\NS(=O)(=O)c1ccccc1)c1cc(Cl)cc(Cl)c1O | 45µM* | ? | -30% | 5% | 0 | -11
SMILES | G9a block | BAZ2B block | JMJD2A Tudor | HP1b binding inh | CtBP-E1A inh | Six1-Eya2 blk
O=C(Nc1nnc(-c2ccccc2)s1)c1cccc(S(=O)(=O)N2CCOCC2)c1 | ? | -4% | 79µM* | 13% | 2 | 3
Cc1ccc(OCC(=O)Nc2ccc(N3CCN(C(=O)c4ccco4)CC3)cc2)cc1C | 8%[0.501 µM] | -11% | -26% | 6% | -1 | -16
S=c1[nH]nc(-c2ccc3ccccc3n2)n1Cc1ccccc1 | ? | 5% | -17% | 29% | 1 | 2
COc1ccc(C2=NOC(C(=O)Nc3ccc4c(c3)OCO4)C2)cc1 (centres undefined) | ? | -13% | -34% | 14% | 0 | -1
CN1CCN(C(c2ccc(F)cc2)c2sc3nc(-c4ccco4)nn3c2O)CC1 (centres undefined) | -5%[59 µM] | -5% | 7% | 39% | · | ·
O=C(O)c1cc(-c2ccc3ccccc3c2)nc2ccc(F)cc12 | 27%[2.33 µM] | 8% | 3% | 38% | 0 | 2
O=C(NCC(c1ccco1)N1CCN(c2ccc(F)cc2)CC1)c1cccs1 (centres undefined) | ? | ? | -18% | 20% | 0 | -10
CS(=O)(=O)N1CCC(n2c(C(F)(F)F)nc3cccnc32)CC1 | 2%[59 µM] | 4% | 2% | 40% | · | ·
CCOC(=O)c1[nH]c(C)c(C(=O)OCC(=O)N(C)C2CCS(=O)(=O)C2)c1C (centres undefined) | 13% | 3% | -12% | 23% | 0 | -1
O=C(O)c1nn(Cc2ncc(-c3cccc(Cl)c3)o2)c(=O)c2ccccc12 | 40µM* | -20% | -30% | ? | 19 | 12
Cc1cccn2c(Nc3ccccc3)c(-c3ccccn3)nc12 | 40µM* | 18µM* | 13µM* | 9% | -23 | -22
N#Cc1nc(Nc2cc(F)cc(F)c2)c2ncn(C3CCCC3)c2n1 | · | · | -3% | · | · | ·
CCOC(=O)N1CCN(c2ncnc3c2[nH]c2ccc(F)cc23)CC1 | 7%[59 µM] | -3% | 3% | 25% | -9 | -5
Cc1ccc(S(=O)(=O)N2CCN(CCC#N)CC2)cc1 | 7.1µM* | 20µM* | 3.5µM* | 45µM* | 4 | 10
O=S1(=O)CC(N2CCCCC2)CN1Cc1cn(Cc2ccc(F)cc2)nn1 (centres undefined) | · | · | · | · | -8 | 12
Cc1ccc(C(=O)Nc2nnc(-c3ccco3)o2)cc1 | 8%[59 µM] | 50µM* | ? | 24% | -12 | -21
CCOc1ccc(-c2nc(Cn3c(=O)cc(C)c4c(C)nn(-c5ccc(C)cc5)c43)c(C)o2)cc1 | 8%[59 µM] | -1% | -1% | 80% | · | ·
Cc1n[nH]c(=O)c2c(NC(=O)CSc3ncccn3)oc(C)c12 | 50µM* | 0% | -12% | 32% | -1 | -3
O=S(=O)(c1ccccc1)c1nc(-c2ccccc2)oc1N1CCCCC1 | 22µM* | ? | ? | -14% | 2 | 3
COc1ccc(CC(=O)Nc2sccc2C#N)cc1S(=O)(=O)N1CCOCC1 | 40µM* | -22% | -4% | 25% | -2 | -16
COc1ccc2[nH]c3c(c2c1)CCN1C(=O)N([C@@H](C)C(=O)NC2CCN(Cc4ccccc4)CC2)C(=O)[C@]31C | · | 50µM* | ? | 4% | -15 | -20
O=C(N/N=C/c1ccccn1)c1cc(-c2ccncc2)nc2ccccc12 | -4%[59 µM] | 79µM* | -1% | 40% | -73* | -72*
O=C(Nc1nnc(S(=O)(=O)N2CCCCCC2)s1)c1ccccc1F | 11µM*! | 10µM*! | 40µM*! | 51% | 0 | -4
CCN(CCCNC(=O)C1CCN(S(=O)(=O)N2CCOCC2)CC1)c1cccc(C)c1 | 35µM* | -33% | ? | 7% | 3 | 0
